SW480 rereplic: DNA re-replication induction in SW480 cells; AID 624297; 340,000 compounds, 1.8% hits; SW480 DNA re-replication, Hoechst DNA content imaging, 48 h; Potency, µM (doses to about 46.1 µM), hits mostly activators; also: nearly all actives have a fitted effect of over 55% in size
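250 cells/well; 23 nL cpd via pin tool; 48 hr, 37 C, 5% CO2; Hoechst 40 min; imager read of total nuclear intensity, ex 405/em 500-530 nm.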
ELG1 repair inh: blocks ELG1-dependent DNA repair in HEK293T cells. HEK293T ELG1-luciferase reporter, luminescence, 16 h; DNA damage induced by 5-fluorouridine. Potency, µM (highest dose often 46.1 µM), most hits filed as inhibitors. 330,000 compounds, 2.3% hits; also: nearly all actives have a fitted effect of over 55% in size
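5-Fluorouridine DNA damage + compound/DMSO, 2,000 cells/well, 16 h, 37 °C/5% CO2. ONE-Glo, 30 min RT, luminescence. Readout = decrease in reporter signal.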
KB-3-1 cytotox: kills parental KB-3-1 adenocarcinoma cells. 400,000 compounds, 1.4% hits. KB-3-1 viability, CellTiter-Glo ATP luminescence, 72 h. Potency, µM (titrated, usually from 46.1 µM), usual class: cytotoxic; also: nearly all actives have a fitted effect of over 60% in size
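Multi-concentration cytotoxicity screen in KB-3-1 cells grown in DMEM lacking phenol red with 10% FBS. After 72 h at 37 °C with compound, ATP-dependent luminescence was recorded.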
MCF10A rerep: inducers of DNA re-replication in MCF 10A breast cells | 350,000 compounds, 2.9% hits | AID 624296 | Potency, µM (highest dose often 46.1 µM), actives largely listed as activators | MCF 10A DNA re-replication, Hoechst nuclear intensity, 48 h; also: nearly all actives have a fitted effect of over 50% in size
KB-V1 cytotox: KB-V1 MDR subline cytotoxicity; Potency, µM (titrated, usually from 46.1 µM), usual class: cytotoxic; 400,000 compounds, 3.4% hits; AID 1347076; KB-V1 MDR cells viability, CellTiter-Glo, 72 h; also: nearly all actives have a fitted effect of over 60% in size
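In this primary screen, KB-V1 cells overexpressing P-gp are incubated with library compounds (lowest to highest concentration) for 72 h at 37 degrees C before a luminescent ATP viability read.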
Numbers stand for hits; - = inactive; ? = inconclusive; . = no result given; [ ] = remark or other dose. Most compounds without a hit are left out; they make up all but 8.2% or so of the library. Calls follow the shape of the dose curve; as a rule, active = well fitted curve in the direction sought with a large enough effect; inconclusive = small, poorly fitted or top-dose-only effect, or another doubt; inactive = no such curve, though single readings can be large; an effect the other way counts as inactive or inconclusive.

SMILES | SW480 rereplic | ELG1 repair inh | KB-3-1 cytotox | MCF10A rerep | KB-V1 cytotox
O=C(NNS(=O)(=O)c1ccccc1[N+](=O)[O-])c1ccccc1[N+](=O)[O-] | 0.52µM | - | - | - | -
O=C(CN1C(=O)c2ccccc2C1=O)NCCc1c[nH]c2ccc(Cl)cc12 | - | - | - | - | ?
Cc1ccc2c(=O)cc(C(=O)Nc3sc4c(c3C(=O)NCC3CCCO3)CCC4)oc2c1 (centres undefined) | . | . | - | . | -
O=C(CSc1nnc(-c2cccnc2)o1)c1cc2ccccc2oc1=O | - | - | - | ? | ?
COc1ccc(C(C(=O)Nc2c(C)cccc2C)n2c(=O)c(-c3ccco3)nc3ccccc32)cc1 (centres undefined) | . | . | - | . | -
O=C(CN1CCN(S(=O)(=O)c2ccc(F)c(Cl)c2)CC1)N1CCc2ccccc2C1 | - | . | - | - | 9.2µM
COc1cc(C(=O)N2CCCCC2c2cc(C(=O)Nc3ccccc3Cl)no2)cc(OC)c1C (centres undefined) | . | . | - | . | -
CCN1C(=O)[C@H]2[C@@H](c3ccc(-c4cccc(Cl)c4)c(OC)c3)N3CCCC[C@@]3(C(=O)OC)[C@H]2C1=O | - | - | - | - | 21µM
Cc1cccc(C)c1-n1c(SCC(=O)N2CC(=O)Nc3ccccc32)nc2ccccc2c1=O | . | - | ? | - | 18µM
CCOc1ccc(NC(=O)CN2C(=O)COc3ccc(S(=O)(=O)Nc4ccccc4)cc32)cc1 | . | . | - | . | -
COC(=O)c1ccc(Cl)c(NC(=O)NC23CC4CC(CC(C4)C2)C3)c1 | ? | 20.6µM | ? | - | ?
COc1ccc(-n2nc(C(=O)NCC(=O)NCc3ccc(F)cc3)c3ccccc3c2=O)cc1 | - | 16µM | - | - | -
COc1ccc(-c2coc3cc4oc(=O)cc(C)c4cc23)cc1F | ? | - | - | 5.2µM | ?
COc1ccccc1OCCOCCOc1ccc(C)cc1[N+](=O)[O-] | - | ? | - | - | 13µM
CN1CCN(C(=O)/C(=C/c2ccccc2)c2ccccc2)CC1 | - | - | ? | - | -
COc1ccc(/C=C2\SC(=O)N(CCCC(=O)Nc3cc(Cl)ccc3C(=O)O)C2=O)cc1 | - | 2.1µM | - | - | -
COc1ccc(NC(=O)CS(=O)CC(=O)Nc2cc(Cl)ccc2OC)cc1 (centres undefined) | - | - | - | - | 21µM
Cc1ccc(-n2c(COc3ccccc3)nnc2SCC(=O)O)cc1 | . | . | - | . | -
CCOC(=O)C[C@H]1c2cc(F)ccc2S(=O)(=O)N1c1cccc(OC)c1 | -[9.22 µM] | . | - | - | ?
COc1ccccc1N1CCN(c2ccc([N+](=O)[O-])cc2Cl)CC1 | 18.4µM | ? | 16.4µM | 7.31µM | 5.8µM
COc1c(C)cc(C(O)c2ncc(-c3ccc(C(F)(F)F)cc3)[nH]2)cc1C (centres undefined) | . | . | - | . | -
COc1ccccc1C(=O)NNc1ncc(C)s1 | - | - | - | ? | -
COCCCN=C1NN=C(c2cc(C)n(Cc3ccccc3Cl)c2C)CS1 | 0.651µM | ? | 1.3µM | ? | 1.46µM
O=c1cc(-c2ccccc2)nc2cc(-c3ccc(Br)cc3)[nH]n12 | - | ? | - | 3.3µM | -
COc1cc(C(=O)Nc2ccccc2N2CCOCC2)ccc1OCc1c(C)noc1C | - | ? | - | - | 4.61µM
SMILES | SW480 rereplic | ELG1 repair inh | KB-3-1 cytotox | MCF10A rerep | KB-V1 cytotox
N#C/C(=C\c1ccc(N2CCOCC2)c([N+](=O)[O-])c1)c1nc2ccccc2[nH]1 | - | ? | ? | - | 10.3µM
CC(C)(C)c1ccc(-c2nc(C=O)c3ccccn23)cc1 | - | ? | - | - | 16µM
O=C(N/N=C/c1ccc(Cl)cc1)c1sccc1OCc1ccc(F)cc1 | 9.2µM | ? | 1.46µM | 1.64µM | 1.3µM
Cc1ccc(-n2ncc3c(N4CCCCCC4)ncnc32)cc1C | . | . | - | . | -
CCC1C/C(=C\c2cccnc2)C(=O)/C(=C/c2cccnc2)C1 (centres undefined) | . | 2.6µM | 3.7µM | ? | ?
O=C(Nc1cccc2c(=O)[nH][nH]c(=O)c12)c1ccc([N+](=O)[O-])cc1 | . | . | - | . | -
CN(C)c1ccc(/C=C/c2cncc3ccccc23)cc1 | . | . | - | . | -
COc1ccc(NC(=O)CSc2c3c(nc4ccccc24)CCCC3)c(OC)c1 | ? | - | - | 21µM | -
COCOCCn1cc(CN2CCS(=O)(=O)N(Cc3ccc(-c4cccc(N(C)C)c4)cc3)C(C(C)C)C2=O)nn1 (centres undefined) | . | . | - | . | -
O=C(NC(Cc1c[nH]c2ccccc12)C(=O)O)c1cccs1 (centres undefined) | - | - | - | - | -
Cn1c(SCC(=O)N/N=C/c2cc([N+](=O)[O-])ccc2O)nnc1-c1ccccc1 | ? | 9.2µM | ? | - | -
Cc1cc(=O)oc2cc(OCC(=O)N/N=C/c3ccccc3O)ccc12 | - | - | ? | - | -
COc1ccc(N(C)S(=O)(=O)c2cccc(C(=O)OCC(=O)Nc3cc(C)ccc3OC)c2)cc1 | . | . | - | . | -
Cc1onc(-c2ccccc2Cl)c1C(N)=O | - | - | - | - | -
CC(C)(C)NC(=O)C(c1ccc(-c2ccccc2)cc1)N(C[C@H]1CC[C@@H]([C@@H]2CC[C@H](CO)O2)O1)C(=O)c1ccc(-c2ccccc2)cc1 (some centres undefined) | -[9.22 µM] | 23µM | ? | - | ?
O=C1NC[C@H](CCCCN2C[C@H](Cc3ccc(O)cc3)N(CCc3ccccc3)C(=O)C2=O)N(CCC2CCCCC2)C1=O | . | . | - | . | -
COc1ccccc1N(CC(O)COc1c(C)cc(C)cc1C)S(=O)(=O)c1ccccc1 (centres undefined) | ? | ? | ? | ? | 8.2µM
Cc1cccc(CNc2ncnc3ccc(-c4ccoc4)cc23)c1 | - | ? | - | 2.6µM | -
O=C(O)c1ccc(-n2nc(C(F)(F)F)c3c2CCCC3)cc1 | - | - | - | ? | -
O=C(CN1CCC(C(=O)c2ccc3c(c2)OCCO3)CC1)Nc1ccccc1F | ? | ? | - | - | -
CSc1nccc(-c2nn(-c3ccc(C)cc3)ccc2=O)n1 | 13µM | ? | 5.2µM | 8.2µM | 2.9µM
N#Cc1ccc(-c2ccc(OCC(=O)Nc3cccnc3)cc2)cc1 | - | 15µM | . | - | .
O=C(Nc1cc(C(F)(F)F)ccc1Cl)C(Sc1nnc(-c2cccs2)o1)c1ccccc1 (centres undefined) | . | - | - | - | -
COc1ccccc1C(CNc1ccc(S(=O)(=O)N2CCCC2)cc1[N+](=O)[O-])N(C)C (centres undefined) | - | 11.6µM | - | ? | 11.6µM
Cc1cc(C)cc(C(O)c2ncc(-c3ccccc3C(F)(F)F)[nH]2)c1 (centres undefined) | . | . | - | . | -
COc1ccccc1N1CCN(C(=O)CN(CCc2ccccc2)S(C)(=O)=O)CC1 | - | ? | - | - | 9.2µM
CC(=O)Nc1ccc(NC(=O)C(Sc2ccccc2)c2ccccc2)cc1 (centres undefined) | - | ? | - | - | -
OC(c1cc(-c2ccc(C(F)(F)F)cc2)nc(C(F)(F)F)c1)C1CCCCN1 (centres undefined) | ? | ? | - | 23.1µM | -
Cc1[nH]c2ccccc2c1C(=O)C(=O)N1CCN(C(=O)c2ccco2)CC1 | - | - | - | - | -

Source: PubChem (National Center for Advancing Translational Sciences (NCATS))
